# According to PubChem BioAssay:
# The source made the active and inactive calls.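 The calls were made as follows, unless noted: active = inhibition of the reporter signal at or above 50%; inactive = inhibition below 50%.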
# What was measured:
# [1] = inhibitors of TNFa-induced NFkB p65 translocation, primary screen, imaging, HUVEC, MLSMR starter and 10KST1 sets (AID 438;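 active = inhibition above 20% together with a positive visual image hit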;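 also: compound added about 3h40 before a 20 min TNFalpha stimulation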;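 as to inhibition: signal is the nuclear over cytoplasmic p65 intensity ratio per well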); details: HUVEC TNFa-induced p65 nuclear translocation; cell count: measured here: nuclei count (cytotoxicity indicator), at 2.08 µM; inhibition: at 2 µM, stronger effect = higher value, 0% TNFa-plus-vehicle, 100% no-TNFa wells
# [2] = inhibitors of mutant huntingtin aggregation, primary screen, imaging, exon1htt(103Q)mCFP cells, high-content imaging (AID 483;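 active = visual image review flags a hit and inhibition of aggregation exceeds 20%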;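 also: compound exposure lasted 3 days before fixation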;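 as to nuclei count: percent of the per-plate median nuclei count of sample wells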); details: exon1htt(103Q)mCFP cell line, aggregate imaging, at 2 µM; inhibition of aggregation: stronger effect = higher value; nuclei count: measured here: cell count, toxicity
# [3] = inhibitors of E-selectin induction by TNFa, primary screen, imaging, HUVEC, immunofluorescence, MLSMR starter and 10KST1 sets (AID 487;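 active = visually confirmed hit in the image check and inhibition above 20%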;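 as to inhibition: signal is fraction of cell area covered by stained E-selectin grains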;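 as to nuclei count: 100% = median nuclei count of all wells on the same plate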); details: HUVEC TNFalpha-induced E-selectin immunofluorescence imaging, at 2 µM; inhibition: stronger effect = higher value; nuclei count: measured here: cell number, toxicity
# [4] = target: Voltage-gated potassium channel subunit beta-2 (Rattus norvegicus) (UniProt P62483); test: KvBeta enzyme negative modulators, primary screen, biochemical, NADPH fluorescence (AID 622;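 active = fluorescence slope higher than the sample average by over 3 SD, cut at about -0.22 in these data, passing the limit was not always enough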;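 also: slope of raw intensity against log time taken from 70 to 1610 s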); details: recombinant KvBeta, 4-cyanobenzaldehyde reduction, at 10 µM, stronger effect = higher value
# Voltage-gated potassium channel subunit beta-2 (Rattus norvegicus), sequence (P62483 whole entry, looked up): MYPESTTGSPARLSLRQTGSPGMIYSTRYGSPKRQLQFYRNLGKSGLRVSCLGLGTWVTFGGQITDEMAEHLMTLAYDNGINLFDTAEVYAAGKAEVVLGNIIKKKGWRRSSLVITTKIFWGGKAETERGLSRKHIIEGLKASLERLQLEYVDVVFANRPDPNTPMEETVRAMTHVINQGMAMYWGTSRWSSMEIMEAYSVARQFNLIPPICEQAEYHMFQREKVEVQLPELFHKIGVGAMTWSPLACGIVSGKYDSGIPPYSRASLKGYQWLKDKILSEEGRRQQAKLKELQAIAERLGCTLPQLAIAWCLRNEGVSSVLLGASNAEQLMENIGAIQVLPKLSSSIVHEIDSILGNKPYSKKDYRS
# [5] = target: Voltage-gated potassium channel subunit beta-2 (Rattus norvegicus) (UniProt P62483); test: KvBeta positive modulators, primary screen, biochemical, NADPH fluorescence (AID 623;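 active = NADPH fluorescence slope more negative than the mean of all samples by about 3 SD, 99.7% confidence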;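 also: fluorescence intensity change per second fitted from 20 to 320 s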); details: Recombinant KvBeta, NADPH fluorescence decrease slope, 10 min; at 10 µM; stronger effect = lower value
# [6] = target: Alpha-2C adrenergic receptor (Homo sapiens) (UniProt P18825); test: modulators of alpha2C/GIRK thallium flux, primary screen, cell-based, HEK293 alpha2C/GIRK1/2 (AID 624;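 active = fluorescence slope after compound addition differing from the mean of all screened samples at 99.7% confidence, in either direction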;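 also: slope of fluorescence ratio to pre-addition baseline per second over 15 to 24 s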); details: thallium flux BTC fluorescence, at 10 µM, actives lie on both sides
# Alpha-2C adrenergic receptor (Homo sapiens), sequence (P18825 whole entry, looked up): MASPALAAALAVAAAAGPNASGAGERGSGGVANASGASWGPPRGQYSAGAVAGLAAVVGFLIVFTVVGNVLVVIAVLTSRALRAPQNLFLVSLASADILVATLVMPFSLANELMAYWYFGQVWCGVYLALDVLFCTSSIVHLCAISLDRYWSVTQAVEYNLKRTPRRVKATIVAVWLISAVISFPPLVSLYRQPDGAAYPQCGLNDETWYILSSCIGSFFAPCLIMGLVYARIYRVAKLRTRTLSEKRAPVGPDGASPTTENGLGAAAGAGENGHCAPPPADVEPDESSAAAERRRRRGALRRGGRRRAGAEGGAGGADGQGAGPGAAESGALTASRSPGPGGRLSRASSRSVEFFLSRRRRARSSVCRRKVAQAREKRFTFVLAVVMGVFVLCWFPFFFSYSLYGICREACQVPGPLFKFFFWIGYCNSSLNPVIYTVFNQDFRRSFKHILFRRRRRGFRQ
# [7] = inhibitors of Sendai virus-induced IRF3 signaling, primary screen, TLR/RLR signaling modifier project, cell-based, Sendai virus stimulus, luciferase, 10K MLSCN set (AID 602276;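 active = inhibition at or above 50% at 10 µM; inactive = inhibition below 50%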;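 also: firefly luciferase from ISG56 promoter only with Renilla not read in this screen; 0% = Sendai virus plus DMSO and 100% = medium plus DMSO without virus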); details: HEK293 RL24 IRF3 luciferase reporter, at 10 µM, stronger effect = higher value
# [8] = inhibitors of poly I:C-induced TLR3 signaling, primary screen, cell-based, poly I:C stimulus, luciferase, 10K MLSCN set (AID 602277); details: HEK293-TLR3 RL24 IRF3 luciferase reporter, at 10 µM, stronger effect = higher value
Structure (SMILES),cell count [1],inhibition [1],inhibition of aggregation [2],nuclei count [2] [%],inhibition [3],nuclei count [3] [%],fluorescence slope [4],NADPH fluorescence slope [5],slope [6],inhibition [7],inhibition [8]
COc1ccc(Cl)cc1N1CC(c2nc3ccccc3[nH]2)CC1=O (stereo not given),542,1.4% (inactive),2% (inactive),114,1.9% (inactive),107,-0.607 (inactive),6.8e-06 (inactive),0.00704 (inactive),16.2% (inactive),16.9% (inactive)
CCOn1c(=O)c(=O)n(OCc2ccccc2)c2ccccc21,355,0.3% (inactive),13% (inactive),97.7,-32.9% (inactive),120,-0.345 (inactive),-5.2e-05 (inactive),0.00578 (inactive),19.9% (inactive),25% (inactive)
CCOC(=O)N1CCC(NC(=O)CN2C(=O)CCSc3ccccc32)CC1,807,-8.5% (inactive),5.8% (inactive),101,-78% (inactive),108,-0.515 (inactive),-3.1e-05 (inactive),0.00644 (inactive),4.21% (inactive),1.38% (inactive)
O=C(Cc1cccs1)NCc1ccc(F)cc1,458,2.4% (inactive),10.1% (inactive),107,56.1% (active),93.3,-0.408 (inactive),-3.6e-06 (inactive),0.00459 (inactive),-18.8% (inactive),-36.3% (inactive)
CCCCNc1cc(C)oc(=O)c1C(C)=O,590,10.2% (inactive),11.4% (inactive),97.3,-81% (inactive),123,-0.443 (inactive),2e-05 (inactive),0.006 (inactive),-0.373% (inactive),22.9% (inactive)
CN(C)CCN1C(=O)c2oc3ccc(Cl)cc3c(=O)c2C1c1cccc(Br)c1 (stereo not given),229,-8.1% (inactive),13.3% (inactive),83.3,-36.3% (inactive),89.9,-0.412 (inactive),-1.4e-05 (inactive),0.00335 (inactive),17.2% (inactive),49.7% (inactive)
O=C(Cn1ncc2c1-c1ccccc1OC2)N1CCc2ccccc21,678,4.4% (inactive),10.6% (inactive),84.5,4.3% (inactive),108,-0.587 (inactive),6e-06 (inactive),0.00757 (inactive),5.8% (inactive),1.51% (inactive)
Cc1cccc2cc(CN(CCCO)C(=O)Nc3ccc(Cl)cc3)c(=O)[nH]c12,402,5.6% (inactive),-13% (inactive),117,-307% (inactive),156,-0.646 (inactive),1e-05 (inactive),0.00902 (inactive),12.2% (inactive),-2.7% (inactive)
Cc1ccc(-c2nc3cc(NC(=O)C(C)C)ccc3o2)cc1C,709,-5% (inactive),-7.4% (inactive),99.3,-160% (inactive),122,-0.453 (inactive),2.2e-05 (inactive),0.00605 (inactive),19.2% (inactive),12.7% (inactive)
CCc1ccc(CN(C)CCc2ccccn2)cc1,590,-7.7% (inactive),7.2% (inactive),108,-61.6% (inactive),94,-0.482 (inactive),-0.000258 (inactive),0.00499 (inactive),5.44% (inactive),7.65% (inactive)
